Experimental data: PubChem BioAssay AID463195 (Sanford-Burnham Center for Chemical Genomics, 2010)
The whole screen tested about 330,000 compounds, of which about 4,600 (1.4%) were called active.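 Rule for the calls: active = inhibition of 40% or more at the single tested concentration; inactive = the rest.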 For the sample, actives were picked, then their nearest neighbours and some compounds at random.

Assay: wild-type TIM10 yeast growth inhibition – luminescence, uHTS, counter-screen for tim10-1 yeast inhibitor project, primary screen (AID 463195);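 note: wild-type TIM10 isogenic control strain grown at permissive 25 °C; 0% = DMSO yeast wells and 100% = minimal medium wells without yeast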
Settings: S. cerevisiae TIM10 strain growth, BacTiter-Glo luminescence, 24 h; at 10 µM; hits give high values

Compound | inhibition
O=C(CN1CCN(S(=O)(=O)c2ccc(F)cc2)CC1)NC1CC1 | 0.605% (inactive)
O=C(Nc1cccc(O)c1)c1ccc(C(=O)c2ccccc2)o1 | 30.4% (inactive)
Cn1cnnc1SCC(=O)Nc1ccc(N2CCOCC2)cc1 | -21.6% (inactive)
CC(=O)NCc1ccc(S(=O)(=O)NC2CCN(Cc3ccccc3)CC2)cc1 | 0.58% (inactive)
Clc1ccc(C2=CSC3=Nc4cccc5cccc(c45)N23)cc1 | 21.2% (inactive)
O=C(CN1CCC(O)(c2ccccc2)CC1)Nc1ccc2c(c1)OCCO2 | -4.11% (inactive)
N/C(=N\OC(=O)c1cc(-c2ccccc2)nc2ccccc12)c1ccncc1 | 61.8% (active)
CN1C(=O)/C(=C\c2cc(Br)cs2)c2ccccc21 | 30.2% (inactive)
CN(c1ccc(OCC(=O)O)cc1)S(=O)(=O)c1ccc2ccccc2c1 | -10.2% (inactive)
S=c1[nH]nc2c3c4c(sc3ncn12)CCCC4 | 29.6% (inactive)
COc1ccc2[nH]cc(CCN3C(=O)c4ccc(C(=O)O)cc4C3=O)c2c1 | -1.99% (inactive)
Cc1cccc(/C(N)=N/OC(=O)c2ccccc2Cl)c1 | 71.3% (active)
CC(=O)c1c(C)n([O-])c2ccccc2[n+]1=O | -2.57% (inactive)
COC(=O)CNc1nc(Cl)nc(N2CCC(C)CC2)n1 | -3.85% (inactive)
Cc1cc(C)c2c(-c3ccc(F)cc3)c(C#N)c(=O)n(C)c2n1 | 11.3% (inactive)
C/C(N)=C(/C#N)C(=O)COC(=O)c1cc(-c2ccc(C)cc2)nc2ccccc12 | 23.8% (inactive)
CC(C)CC(=O)NC(=S)Nc1cc(C(=O)O)ccc1Cl | -4.57% (inactive)
CCC(C)NC(=O)c1nn(C)c(=O)c2ccccc12 (stereo not drawn) | 1.61% (inactive)
Cc1onc(-c2ccccc2Cl)c1C(=O)OCC(=O)c1ccccc1 | 23.4% (inactive)
Cc1ccc(SCC(=O)NNC(=O)c2ccc(S(C)(=O)=O)cc2)cc1 | 2.08% (inactive)
COc1ccc(Cn2c(-c3ccc(Cl)cc3)c[n+]3ccccc23)cc1 | 45.6% (active)
CCc1ccc(OCC(=O)NCC(c2ccc(Cl)cc2)N2CCCCC2)cc1 (stereo not drawn) | 42.7% (active)
CNC(=O)NC(=O)C(OC(=O)c1cccc(S(=O)(=O)N2CCCCC2)c1)c1ccccc1 (stereo not drawn) | 15.5% (inactive)
O=C(O)C1C2CC2CN1C(=O)c1ccc(Cl)cc1Cl (stereo not drawn) | -17.4% (inactive)

Compound | inhibition
COc1ccc(OC)c2sc(NC(=O)C3COc4ccccc4O3)nc12 (stereo not drawn) | 43.3% (active)
CCOc1ccccc1C1NC(=O)NC(C)=C1C(=O)OCc1ccco1 (stereo not drawn) | 0.932% (inactive)
COc1ccc(N2CCN(C(=O)CCSCc3ccccc3F)CC2)cc1 | 27.5% (inactive)
Cc1nnc(-c2ccc(Oc3ccc(C)c(C)c3)c([N+](=O)[O-])c2)o1 | 17.1% (inactive)
COc1cccc2cc(/C(C)=N/NC(=O)c3ccco3)oc12 | 7.37% (inactive)
Cc1oc2c(c1C(=O)N1CCOCC1)C(=O)c1ccccc1C2=O | 46.1% (active)
Cc1cccc(C)c1NC(=O)CCCSc1nnc(-c2ccco2)n1-c1ccccc1 | 7.48% (inactive)
COc1cc(SC)ccc1C(=O)NNC(=O)C1COc2ccccc2O1 (stereo not drawn) | -2.79% (inactive)
Cc1[nH]n(C(N)=S)c(=O)c1N=Nc1ccc(Cl)cc1Cl | 50.4% (active)
FC(F)(F)c1cccc(NC(=S)Nc2cccc(Cl)c2)c1 | 50.8% (active)
O=C(NCCCCc1ccccc1)C1CC(c2ccc([N+](=O)[O-])cc2)=NO1 (stereo not drawn) | -15.3% (inactive)
COc1cccc(CNc2nc(C(F)(F)F)nc3ccccc23)c1 | 44.2% (active)
O=C(Nc1ccc(Cl)cc1)OCc1cc(-c2ccccc2)on1 | 6.71% (inactive)
O=C(Nc1cccc(F)c1)[C@@H]1CCCN1 | -11.2% (inactive)
O=C(O)CCc1nc2cc(Cl)ccc2n(Cc2ccccc2)c1=O | 21.5% (inactive)
CS/C(=C\[N+](=O)[O-])Nc1ccc(C)cc1 | 30% (inactive)
CC1CCCCC12NC(=O)N(CC(=O)OCc1c(F)cccc1Cl)C2=O (stereo not drawn) | 1.25% (inactive)
CC(=NCc1ccc2c(c1)OCO2)C1=C(O)c2ccccc2C1=O | 70.5% (active)
COc1ccc(CNC(=O)CCn2cccc2)cc1 | -5.68% (inactive)
O=C(Nc1ccnc(-c2ccncc2)n1)c1cccs1 | 5.09% (inactive)
CCOc1ccccc1/C=c1\sc2nc(-c3ccco3)nn2c1=O | 45% (active)
O=c1c2ccccc2nnn1CSc1nc2sc3c(c2c(=O)n1CC1CCCO1)CCC3 (stereo not drawn) | 25.8% (inactive)
CCn1c(C)cc(=O)cc1-c1ccc(Cl)cc1 | -2.03% (inactive)
Cc1cccc(NC(=O)CN2CCN(CC(=O)NCC3(N4CCCCC4)CCCCC3)CC2)c1C | -26% (inactive)

Compound | inhibition
Cc1ccc(C(=O)OCC(=O)NCc2cc(C)c(O)c(C)c2)cc1S(=O)(=O)N1CCCCC1 | 0.371% (inactive)
COc1cc(C=NNC(=O)c2cccnc2)ccc1OC(=O)c1ccccc1F | 7.06% (inactive)
COc1ccc(OCC(=O)Nc2ccc(NC(=O)c3ccco3)c(C)c2)cc1 | -13.8% (inactive)
Cc1cccc(NC(=O)CN2CCN(C(=O)C3CCN(C(=O)/C=C/c4ccccc4)CC3)CC2)c1C | 8.87% (inactive)
Cc1ccc(NC(=O)c2ccc(Oc3ncccn3)cc2)cc1 | 9.43% (inactive)
COc1ccc(CN2CCNC(=O)C2CC(=O)N(C)Cc2ccccn2)cc1OC (stereo not drawn) | 10.2% (inactive)
O=C(c1snnc1-c1ccccc1)N1CCOCC1 | 15.4% (inactive)
CCn1c(=O)c2ccccc2n(CC(=O)N2CCCc3ccccc32)c1=O | -2.71% (inactive)
COC(=O)c1onc(-c2c(OC)cc(OC)cc2OC)c1C(=O)OC | 6.8% (inactive)
O=C(NCc1ccc(Cl)cc1)NCc1ccc(Cl)cc1 | -12.6% (inactive)
COC(=O)c1sc(-c2ccc(C(C)(C)C)cc2)cc1NC(=O)/C=C/C(=O)O | -5.28% (inactive)
COC(=O)c1sccc1NC(=O)COc1ccc(Cl)cc1 | 12.6% (inactive)
CCCCC1(C(=O)OCC)NC(c2ccc(O)cc2)C2C(=O)N(c3ccccc3)C(=O)C21 (stereo not drawn) | 58.8% (active)
Cc1nn2c(c1-c1ccccc1)N=C(c1ccco1)CC2c1ccccc1 (stereo not drawn) | 48.1% (active)
COc1ccc(-c2cc3n(n2)CCc2nc4ccccc4n2-3)cc1 | 17.5% (inactive)
C[C@]12CC[C@H](O)CC1=CCC1C2CC[C@@]2(C)C1CC[C@@H]2NC(=O)CCC(=O)O (stereo partly drawn) | -2.58% (inactive)
C[C@@H]1C(c2ccc(F)cc2)=NN(c2ccc(Br)cc2)[C@H]1C(=O)N1CCOC1=O | 44.2% (active)
CCc1ccc2c(c1)C1(NN=C(c3ccccc3)S1)C(=O)N2 (stereo not drawn) | 41.4% (active)
Cc1ccc(OCC(=O)Nc2cccc3c2CCCC3)cc1C | 28.1% (inactive)
COc1ccccc1C(=O)Nc1nc2nc(-c3ccccc3)cc(=O)n2[nH]1 | -9.51% (inactive)
CC1CCC2CCCCC2N1C(=O)c1cc([N+](=O)[O-])cc([N+](=O)[O-])c1 (stereo not drawn) | 40.2% (active)
CC(C)(C)c1cc(C(=O)N/N=C/c2ccc([N+](=O)[O-])s2)n[nH]1 | 22% (inactive)
COc1ccc(-n2cnc3cc(NCc4ccco4)ccc32)cc1 | 35.3% (inactive)
Oc1c(Cl)cc(Cl)cc1/C=N/c1ncn[nH]1 | 23.9% (inactive)

Compound | inhibition
COC(=O)c1ccc(COc2cc([N+](=O)[O-])cc3cccnc23)cc1 | -32.2% (inactive)
COc1ccc(-n2cc(-c3ccccc3)c3c(=S)nc[nH]c32)cc1 | 33.8% (inactive)
Cc1ccc2nc(-c3ccc(Br)cc3)cn2c1 | 40.3% (active)
COc1ccc(C2CC(=O)Oc3ccc(C(C)(C)C)cc32)cc1 (stereo not drawn) | -0.738% (inactive)
COC(=O)CN1C(=O)C(C)(C)Oc2ccc(C(=O)Nc3cccc(OC)c3)cc21 | -1.11% (inactive)
O=c1[nH]cnc2c1c(-c1ccccc1)cn2-c1ccc(F)cc1 | 42.6% (active)
CC(=O)c1ccc(Oc2cc(C)nc(-n3nc(C)cc3C)n2)cc1 | 17.9% (inactive)
O=C(/C=C/c1cc2c(cc1Br)OCO2)NCc1ccc(Cl)cc1 | -5.07% (inactive)
CC(C)c1ccc(S(=O)(=O)N2CCN(C(C)C(=O)NC3CCCC3)CC2)cc1 (stereo not drawn) | -30.5% (inactive)
COc1ccc(S(=O)(=O)N(C)C[C@H]2Oc3c(NC(=O)Nc4ccc5c(c4)OCO5)cccc3C(=O)N([C@H](C)CO)C[C@@H]2C)cc1 | 1.19% (inactive)
CCc1sc(C(=O)N2CCN(CC(=O)Nc3cccc(F)c3)CC2)cc1C | 60.2% (active)
Clc1nc(NC2CCCC2)nc(N2CCOCC2)n1 | 11.4% (inactive)
Cn1c(=O)cc(OCCCC(=O)N2CCN(c3ccccn3)CC2)c2ccccc21 | 13.5% (inactive)
O=C(NCc1ccccc1Cl)C1CCCO1 (stereo not drawn) | 12.6% (inactive)
O=C(Nc1ccc(-c2csc(Nc3cccc(C(F)(F)F)c3)n2)cc1)c1cccc(C(F)(F)F)c1 | 14.2% (inactive)
CCCN(CCC)C(=S)Nc1cc(C(=O)OC)ccc1C(=O)OC | -3.94% (inactive)
COc1ccc(-c2cc(-c3ccc(N)cc3)nc(N)c2C#N)cc1OC | 41% (active)
CC1(C)CC(=O)C=C(NCCN2CCNCC2)C1 | 5.33% (inactive)
COCCNC(=O)C(OC(=O)c1cccs1)c1ccc(F)cc1 (stereo not drawn) | 10.9% (inactive)
COc1ccc(C2=NS(=O)(=O)N(C)C(C(=O)NC(C)c3ccccc3)=C2)cc1 (stereo not drawn) | -4.03% (inactive)
N#Cc1cccc(CN2CCC(=O)N([C@H](CO)c3ccccc3)CC2)c1 | 12.1% (inactive)
